We go through seven compounds from ChEMBL document CHEMBL2218924, “A broad activity screen in support of a chemogenomic map for kinase signalling research and drug discovery” (Biochem J, 2013).

Test [1] has as its target Serine/threonine-protein kinase PAK 4 (Homo sapiens) (UniProt O96013). Conditions: at 1 µM.
Test [2] shares this target. Conditions: at 10 µM.
The target in test [3] is Serine/threonine-protein kinase PAK 5 (Homo sapiens) (UniProt Q9P286). Conditions: at 1 µM.
Test [4] has the same target. Conditions: at 10 µM.
Test [5] deals with Serine/threonine-protein kinase PAK 6 (Homo sapiens) (UniProt Q9NQU5). Conditions: at 1 µM.
Test [6] has the same target. Conditions: at 10 µM.
For test [7], the target named is PAS domain-containing serine/threonine-protein kinase (Homo sapiens) (UniProt Q96RG2). Conditions: at 10 µM.
Test [8] addresses Activated CDC42 kinase 1 (Homo sapiens) (UniProt Q07912). Conditions: at 1 µM.
The target is the same in test [9]. Conditions: at 10 µM.
In test [10] the target is ALK tyrosine kinase receptor (Homo sapiens) (UniProt Q9UM73). Conditions: at 1 µM.
For test [11] the target is unchanged. Conditions: at 10 µM.
For test [12], the target named is T1, Activin receptor type-1B (Homo sapiens) (UniProt P36896).
T1 sequence (whole entry): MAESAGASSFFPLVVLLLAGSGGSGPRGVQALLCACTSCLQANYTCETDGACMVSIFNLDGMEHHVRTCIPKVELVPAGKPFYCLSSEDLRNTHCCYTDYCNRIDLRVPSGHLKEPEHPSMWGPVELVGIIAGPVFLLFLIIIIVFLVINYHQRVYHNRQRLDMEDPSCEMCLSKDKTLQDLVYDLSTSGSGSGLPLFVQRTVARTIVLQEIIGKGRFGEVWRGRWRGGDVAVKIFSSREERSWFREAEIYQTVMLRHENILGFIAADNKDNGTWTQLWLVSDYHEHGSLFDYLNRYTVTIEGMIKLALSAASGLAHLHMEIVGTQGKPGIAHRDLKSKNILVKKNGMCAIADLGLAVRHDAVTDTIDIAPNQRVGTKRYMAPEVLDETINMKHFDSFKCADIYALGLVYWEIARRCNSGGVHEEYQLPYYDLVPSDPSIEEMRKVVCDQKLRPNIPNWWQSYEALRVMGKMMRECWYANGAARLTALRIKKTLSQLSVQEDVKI
Conditions: at 1 µM.

Test [13] concerns the target T1, Activin receptor type-1B (Homo sapiens). Conditions: at 10 µM.
Test [14] addresses T2, AMP-activated protein kinase (AMPK) alpha-1/beta-1/gamma-1 (Homo sapiens) (UniProt P54619+Q9Y478+Q13131). Conditions: at 1 µM.
The target in test [15] is T2, AMP-activated protein kinase (AMPK) alpha-1/beta-1/gamma-1 (Homo sapiens). Conditions: at 10 µM.
Test [16] addresses T3, AMP-activated protein kinase, AMPK (Homo sapiens) (UniProt P54646+O43741+P54619+Q9UGJ0+Q9Y478+Q13131+Q9UGI9). Conditions: at 1 µM.
Test [17] deals with T3, AMP-activated protein kinase, AMPK (Homo sapiens). Conditions: at 10 µM.
Test [18] deals with T4, NUAK family SNF1-like kinase 1 (Homo sapiens) (UniProt O60285).
T4 sequence (whole entry): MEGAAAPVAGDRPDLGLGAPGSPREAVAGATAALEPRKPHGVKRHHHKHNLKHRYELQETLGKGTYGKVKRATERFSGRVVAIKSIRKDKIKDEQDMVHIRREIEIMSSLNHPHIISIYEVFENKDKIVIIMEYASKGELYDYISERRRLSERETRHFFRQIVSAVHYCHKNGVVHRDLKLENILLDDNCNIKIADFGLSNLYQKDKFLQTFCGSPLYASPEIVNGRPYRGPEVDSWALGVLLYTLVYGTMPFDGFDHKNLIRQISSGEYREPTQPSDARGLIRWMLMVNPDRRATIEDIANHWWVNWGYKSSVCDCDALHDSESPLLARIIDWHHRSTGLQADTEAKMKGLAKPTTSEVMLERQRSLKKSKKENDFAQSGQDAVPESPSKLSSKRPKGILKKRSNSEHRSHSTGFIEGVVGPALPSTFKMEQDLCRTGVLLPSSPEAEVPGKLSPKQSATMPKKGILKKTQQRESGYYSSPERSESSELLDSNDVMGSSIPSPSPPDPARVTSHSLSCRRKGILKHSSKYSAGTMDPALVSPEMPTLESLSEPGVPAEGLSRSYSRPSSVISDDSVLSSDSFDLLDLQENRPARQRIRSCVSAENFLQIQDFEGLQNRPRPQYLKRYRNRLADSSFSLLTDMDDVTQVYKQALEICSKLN
Conditions: at 1 µM.

The target of test [19] is T4, NUAK family SNF1-like kinase 1 (Homo sapiens). Conditions: at 10 µM.
Test [20] concerns the target T5, Mitogen-activated protein kinase kinase kinase 5 (Homo sapiens) (UniProt Q99683).
T5 sequence (whole entry): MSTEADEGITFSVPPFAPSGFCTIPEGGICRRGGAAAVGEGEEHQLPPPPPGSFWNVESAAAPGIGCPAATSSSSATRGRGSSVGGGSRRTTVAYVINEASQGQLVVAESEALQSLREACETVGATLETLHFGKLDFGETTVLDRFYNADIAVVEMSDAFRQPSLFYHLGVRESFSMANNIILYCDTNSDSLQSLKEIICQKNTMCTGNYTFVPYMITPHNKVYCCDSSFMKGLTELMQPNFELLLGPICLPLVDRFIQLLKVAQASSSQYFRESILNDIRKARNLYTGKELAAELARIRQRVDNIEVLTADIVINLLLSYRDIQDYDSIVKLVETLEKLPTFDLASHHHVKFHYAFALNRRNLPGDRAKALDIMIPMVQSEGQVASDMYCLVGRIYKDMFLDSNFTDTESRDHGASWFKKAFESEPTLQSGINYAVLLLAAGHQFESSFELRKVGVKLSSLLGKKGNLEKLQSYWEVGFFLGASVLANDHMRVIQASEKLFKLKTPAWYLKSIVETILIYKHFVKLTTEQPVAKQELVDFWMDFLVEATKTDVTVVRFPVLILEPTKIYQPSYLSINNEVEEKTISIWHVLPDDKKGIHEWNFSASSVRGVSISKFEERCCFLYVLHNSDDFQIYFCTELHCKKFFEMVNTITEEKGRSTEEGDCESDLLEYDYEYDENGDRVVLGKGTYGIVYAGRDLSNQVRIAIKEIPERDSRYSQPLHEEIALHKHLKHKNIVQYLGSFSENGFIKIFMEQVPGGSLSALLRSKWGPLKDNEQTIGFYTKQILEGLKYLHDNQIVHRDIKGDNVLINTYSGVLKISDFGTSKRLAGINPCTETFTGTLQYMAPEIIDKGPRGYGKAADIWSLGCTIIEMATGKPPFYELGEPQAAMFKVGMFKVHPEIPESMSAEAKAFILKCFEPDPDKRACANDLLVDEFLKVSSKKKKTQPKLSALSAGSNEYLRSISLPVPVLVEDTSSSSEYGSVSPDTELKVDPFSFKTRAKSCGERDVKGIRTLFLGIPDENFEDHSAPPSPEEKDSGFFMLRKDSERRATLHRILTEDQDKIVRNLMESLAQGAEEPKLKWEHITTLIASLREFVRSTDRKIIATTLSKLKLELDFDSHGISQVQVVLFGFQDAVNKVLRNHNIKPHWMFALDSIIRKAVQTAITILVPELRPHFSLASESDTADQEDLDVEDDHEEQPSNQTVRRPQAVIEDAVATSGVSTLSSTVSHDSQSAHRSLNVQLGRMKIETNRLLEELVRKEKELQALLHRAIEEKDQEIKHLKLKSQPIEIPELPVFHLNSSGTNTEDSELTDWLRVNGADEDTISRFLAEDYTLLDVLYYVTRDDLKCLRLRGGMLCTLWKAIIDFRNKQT
Conditions: at 1 µM.

Serine/threonine-protein kinase PAK 6 (Homo sapiens), sequence (Q9NQU5 whole entry, looked up): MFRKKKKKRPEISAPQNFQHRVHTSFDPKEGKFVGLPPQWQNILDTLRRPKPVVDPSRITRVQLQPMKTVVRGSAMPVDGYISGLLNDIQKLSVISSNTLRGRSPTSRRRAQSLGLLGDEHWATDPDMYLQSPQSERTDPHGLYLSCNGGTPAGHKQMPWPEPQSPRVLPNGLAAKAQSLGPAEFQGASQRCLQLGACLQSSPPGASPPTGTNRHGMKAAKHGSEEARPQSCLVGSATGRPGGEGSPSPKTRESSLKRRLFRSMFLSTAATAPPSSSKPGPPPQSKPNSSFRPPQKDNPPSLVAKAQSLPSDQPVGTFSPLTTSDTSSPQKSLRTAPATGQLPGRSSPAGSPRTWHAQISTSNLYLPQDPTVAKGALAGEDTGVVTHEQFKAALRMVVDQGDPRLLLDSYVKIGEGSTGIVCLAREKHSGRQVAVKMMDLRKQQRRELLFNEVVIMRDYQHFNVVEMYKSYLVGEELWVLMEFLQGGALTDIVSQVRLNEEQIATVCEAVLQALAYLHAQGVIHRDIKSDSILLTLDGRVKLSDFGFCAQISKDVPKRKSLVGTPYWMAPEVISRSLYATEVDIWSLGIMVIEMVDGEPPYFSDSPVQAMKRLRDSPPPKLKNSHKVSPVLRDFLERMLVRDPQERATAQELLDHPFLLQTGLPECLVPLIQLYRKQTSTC
ALK tyrosine kinase receptor (Homo sapiens), sequence (Q9UM73 19-1620 limits assumed): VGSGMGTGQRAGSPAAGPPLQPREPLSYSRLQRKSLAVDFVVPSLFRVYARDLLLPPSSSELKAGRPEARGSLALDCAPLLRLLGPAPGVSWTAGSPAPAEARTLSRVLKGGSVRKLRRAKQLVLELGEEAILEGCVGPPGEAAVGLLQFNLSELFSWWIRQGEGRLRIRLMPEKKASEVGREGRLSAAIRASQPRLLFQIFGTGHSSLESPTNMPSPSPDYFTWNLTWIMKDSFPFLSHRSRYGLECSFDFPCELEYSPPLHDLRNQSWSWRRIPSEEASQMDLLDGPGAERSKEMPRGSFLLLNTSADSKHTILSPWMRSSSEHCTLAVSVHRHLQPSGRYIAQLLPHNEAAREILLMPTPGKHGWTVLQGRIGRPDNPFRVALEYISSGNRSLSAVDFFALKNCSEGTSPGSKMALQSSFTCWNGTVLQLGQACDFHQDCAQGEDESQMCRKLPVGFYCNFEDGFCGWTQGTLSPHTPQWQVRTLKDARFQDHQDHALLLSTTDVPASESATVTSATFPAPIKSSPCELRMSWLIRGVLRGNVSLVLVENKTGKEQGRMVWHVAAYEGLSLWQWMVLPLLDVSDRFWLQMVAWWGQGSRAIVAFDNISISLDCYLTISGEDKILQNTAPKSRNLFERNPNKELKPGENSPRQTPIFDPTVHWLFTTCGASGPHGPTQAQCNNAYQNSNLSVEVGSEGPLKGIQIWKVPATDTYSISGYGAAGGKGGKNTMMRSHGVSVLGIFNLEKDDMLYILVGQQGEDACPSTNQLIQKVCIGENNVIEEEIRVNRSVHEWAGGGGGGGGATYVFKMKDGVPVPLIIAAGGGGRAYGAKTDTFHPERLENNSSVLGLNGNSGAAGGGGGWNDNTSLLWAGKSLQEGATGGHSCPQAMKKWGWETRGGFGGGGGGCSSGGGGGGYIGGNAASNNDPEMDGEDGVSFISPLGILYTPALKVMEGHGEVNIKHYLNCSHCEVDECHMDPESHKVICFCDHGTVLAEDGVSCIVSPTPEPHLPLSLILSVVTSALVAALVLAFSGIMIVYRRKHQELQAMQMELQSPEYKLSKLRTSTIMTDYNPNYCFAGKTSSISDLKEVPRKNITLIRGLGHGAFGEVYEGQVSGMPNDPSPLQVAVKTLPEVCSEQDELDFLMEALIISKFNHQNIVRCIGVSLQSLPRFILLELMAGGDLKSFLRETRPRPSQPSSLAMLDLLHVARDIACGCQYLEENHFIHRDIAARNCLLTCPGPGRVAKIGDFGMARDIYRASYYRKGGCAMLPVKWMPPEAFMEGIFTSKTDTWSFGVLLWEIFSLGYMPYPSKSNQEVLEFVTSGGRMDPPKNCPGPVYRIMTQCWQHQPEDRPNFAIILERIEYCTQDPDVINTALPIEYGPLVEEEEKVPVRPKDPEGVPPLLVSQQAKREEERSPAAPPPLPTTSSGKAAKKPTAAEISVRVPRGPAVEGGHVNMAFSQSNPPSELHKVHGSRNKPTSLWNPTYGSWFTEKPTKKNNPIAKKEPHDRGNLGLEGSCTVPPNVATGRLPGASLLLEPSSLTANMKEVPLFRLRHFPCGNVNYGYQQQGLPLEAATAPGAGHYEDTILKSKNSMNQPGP
Serine/threonine-protein kinase PAK 5 (Homo sapiens), sequence (Q9P286 whole entry, looked up): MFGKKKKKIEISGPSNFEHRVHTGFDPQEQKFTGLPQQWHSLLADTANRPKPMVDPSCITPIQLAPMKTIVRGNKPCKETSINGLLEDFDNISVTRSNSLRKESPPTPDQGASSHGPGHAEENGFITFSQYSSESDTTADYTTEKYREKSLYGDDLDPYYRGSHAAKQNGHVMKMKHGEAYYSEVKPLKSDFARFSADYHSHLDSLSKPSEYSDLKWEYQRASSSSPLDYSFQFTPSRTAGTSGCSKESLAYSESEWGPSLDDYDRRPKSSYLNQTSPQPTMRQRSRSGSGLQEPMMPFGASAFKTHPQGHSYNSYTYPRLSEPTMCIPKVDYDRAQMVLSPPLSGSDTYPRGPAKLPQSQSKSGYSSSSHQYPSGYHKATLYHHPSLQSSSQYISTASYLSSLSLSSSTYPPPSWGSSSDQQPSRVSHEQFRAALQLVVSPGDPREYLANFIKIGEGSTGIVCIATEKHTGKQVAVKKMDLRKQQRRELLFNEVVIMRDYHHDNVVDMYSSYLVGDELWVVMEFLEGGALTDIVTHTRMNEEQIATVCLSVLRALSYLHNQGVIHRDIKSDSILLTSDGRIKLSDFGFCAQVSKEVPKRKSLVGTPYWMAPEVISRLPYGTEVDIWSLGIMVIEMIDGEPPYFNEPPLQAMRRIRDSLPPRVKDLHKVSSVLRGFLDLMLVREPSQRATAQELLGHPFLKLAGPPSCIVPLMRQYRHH
Activated CDC42 kinase 1 (Homo sapiens), sequence (Q07912 whole entry, looked up): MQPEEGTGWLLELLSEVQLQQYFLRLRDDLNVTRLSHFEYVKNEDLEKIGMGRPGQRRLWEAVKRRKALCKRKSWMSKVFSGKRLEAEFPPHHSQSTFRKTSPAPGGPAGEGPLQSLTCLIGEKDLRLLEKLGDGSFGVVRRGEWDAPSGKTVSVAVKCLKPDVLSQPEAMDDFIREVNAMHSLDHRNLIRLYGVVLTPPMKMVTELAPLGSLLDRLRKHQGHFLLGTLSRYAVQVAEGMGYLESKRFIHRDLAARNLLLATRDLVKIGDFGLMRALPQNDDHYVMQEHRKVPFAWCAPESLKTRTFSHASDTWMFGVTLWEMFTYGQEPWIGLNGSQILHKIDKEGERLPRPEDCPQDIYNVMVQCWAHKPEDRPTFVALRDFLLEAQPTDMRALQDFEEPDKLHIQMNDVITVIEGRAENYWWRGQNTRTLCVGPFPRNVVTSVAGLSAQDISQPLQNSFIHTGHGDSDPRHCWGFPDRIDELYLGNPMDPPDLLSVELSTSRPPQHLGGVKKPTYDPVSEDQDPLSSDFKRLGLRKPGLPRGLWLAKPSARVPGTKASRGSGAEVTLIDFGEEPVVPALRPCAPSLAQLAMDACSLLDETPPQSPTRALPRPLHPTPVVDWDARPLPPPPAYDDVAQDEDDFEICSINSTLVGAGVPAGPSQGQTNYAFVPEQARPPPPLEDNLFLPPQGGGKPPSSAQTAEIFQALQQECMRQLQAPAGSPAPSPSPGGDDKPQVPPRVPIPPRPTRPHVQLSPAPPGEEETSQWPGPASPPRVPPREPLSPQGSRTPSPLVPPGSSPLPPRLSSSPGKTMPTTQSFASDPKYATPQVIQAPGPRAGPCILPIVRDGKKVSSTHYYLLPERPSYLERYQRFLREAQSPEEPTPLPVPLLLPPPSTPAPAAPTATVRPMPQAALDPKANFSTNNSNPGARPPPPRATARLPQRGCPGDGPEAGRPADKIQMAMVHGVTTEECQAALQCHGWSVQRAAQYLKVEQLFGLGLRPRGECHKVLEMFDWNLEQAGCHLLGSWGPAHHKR
Serine/threonine-protein kinase PAK 4 (Homo sapiens), sequence (O96013 whole entry, looked up): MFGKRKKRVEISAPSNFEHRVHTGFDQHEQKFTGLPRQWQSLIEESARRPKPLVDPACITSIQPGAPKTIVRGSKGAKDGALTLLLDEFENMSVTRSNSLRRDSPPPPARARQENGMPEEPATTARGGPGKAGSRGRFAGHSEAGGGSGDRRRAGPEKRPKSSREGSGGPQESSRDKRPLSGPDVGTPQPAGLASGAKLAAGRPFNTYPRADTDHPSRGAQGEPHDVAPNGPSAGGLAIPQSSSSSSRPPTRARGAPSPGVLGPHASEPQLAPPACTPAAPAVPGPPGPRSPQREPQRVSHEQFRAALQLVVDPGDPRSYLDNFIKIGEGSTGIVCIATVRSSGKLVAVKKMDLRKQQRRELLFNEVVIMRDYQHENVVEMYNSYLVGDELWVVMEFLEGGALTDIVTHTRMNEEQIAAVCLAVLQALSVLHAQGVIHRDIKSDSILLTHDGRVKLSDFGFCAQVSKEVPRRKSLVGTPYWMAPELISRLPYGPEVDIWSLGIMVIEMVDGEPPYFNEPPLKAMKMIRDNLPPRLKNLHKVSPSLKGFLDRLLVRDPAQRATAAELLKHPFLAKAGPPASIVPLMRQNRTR

Turning to `O=C1NC(=O)c2c1c1c3ccccc3[nH]c1c1[nH]c3cc(Br)ccc3c21`, the residual activity came to 94% in test [1]; 92% in test [2]; 101% in test [3]; 85% in test [4]; 77% in test [5]; 58% in [6]. Besides, the residual activity in [7] was found to be 96%; in test [8], 64%; in test [9], 61%; in test [10], 91%; in [11] it was 69%; in test [12], 106%. For the same compound, the residual activity in [13] was determined as 99%; in [14], 84%; in test [15], 87%; in [16], 82%; in test [17] it was 69%; in test [18], 52%. The residual activity was 45% in test [19] and 102% in test [20].

Regarding `CO[C@@H]1[C@H](N(C)C(=O)c2ccccc2)C[C@H]2O[C@]1(C)n1c3ccccc3c3c4c(c5c6ccccc6n2c5c31)C(=O)NC4`, the residual activity in test [1] was 64%; in test [2], 43%; in test [3], 52%; in test [4], 48%; in test [5], 49%; in [6] it was 26%. Besides, the residual activity was 0% in test [7]; 11% in test [8]; -1% in test [9]; 32% in test [10]; 33% in test [11]; 128% in [12]. Also, the residual activity was found to be 102% in test [13]; 10% in [14]; 6% in [15]; 1% in test [16]; 4% in [17]; 7% in test [18]. The figures for the residual activity in test [19] and in test [20] were 7% and 96%, respectively.

As to `COc1ccc(C(=O)Nc2sc3c(c2C(N)=O)CCCC3)cc1OC`, the residual activity in test [1] was 92%; in test [2], 86%; in test [3], 104%; in test [4] it was 116%; in test [5], 95%; in test [6] it was 93%. Further, the residual activity in test [7] was 90%; in test [8], 77%; in test [9], 54%; in test [10], 56%; in [11], 72%; in test [13], 83%. Also, the residual activity in test [14] is 90%; in test [15] it was 78%; in test [16] it was 93%; in test [17] it was 75%; in test [18], 87%; in test [19], 75%. Further, the residual activity in [20] turned out to be 114%.

On to `O=C(Nc1cccc(Nc2nccc(Nc3cccc(C(F)(F)F)c3)n2)c1)C1CC1`, for which the residual activity is 80% in [1]; 34% in test [2]; 97% in test [3]; 107% in [4]; 90% in [5]; 52% in test [6]. Moreover, the residual activity is 47% in test [7]; 25% in test [8]; 5% in [9]; 69% in [10]; 48% in test [11]; 106% in test [12]. In addition, the residual activity in [13] is 69%; in test [14], 96%; in [15], 81%; in test [16], 88%; in test [17] it was 83%; in test [18], 26%. Further, the residual activity in test [19] came out at 41%; in [20], 89%.

For the compound `CN(C)CCCn1cc(C2=C(c3c[nH]c4ccccc34)C(=O)NC2=O)c2ccccc21`, the residual activity in test [1] was 102%; in test [2], 75%; in [3], 88%; in [4], 77%; in test [6] it was 78%; in test [7] it was 18%. The residual activity in test [8] is 112%; in [9] it was 45%; in test [12], 119%; in [13] it was 76%; in test [14] it was 44%; in test [15], 10%. In addition, the residual activity is 26% in test [16], 4% in test [17], 35% in test [18] and 11% in test [19].

Turning to `CC(=O)c1ccc(N2CCOCC2)cc1O`, the residual activity in [1] was found to be 100%; in test [2], 90%; in [3] it was 97%; in [4] it was 91%; in test [5], 95%; in test [6] it was 107%. Also, the residual activity in [7] stood at 88%; in [8], 94%; in test [9], 73%; in [10], 80%; in test [11] it was 93%; in [12], 129%. The residual activity in test [13] stood at 106%; in test [14] it was 102%; in test [15], 90%; in [18] it was 97%; in test [19] it was 92%; in test [20], 92%.

Turning to `CCC(=O)Nc1ccc2ncnc(Nc3cccc(Br)c3)c2c1`, the residual activity in test [1] came out at 99%; in [2], 86%; in test [3], 97%; in test [4], 98%; in test [5] it was 107%; in test [6], 93%. Further, the residual activity in [7] turned out to be 36%; in test [8] it was 70%; in test [9] it was 36%; in [10], 81%; in [11] it was 88%; in test [12] it was 125%. Also, the residual activity in [13] came out at 105%; in test [14] it was 103%; in [15] it was 94%; in [16], 105%; in test [17], 87%; in test [18] it was 99%. Also, the residual activity was 92% in test [19] and 108% in test [20].
